Screening data (PubChem BioAssay)
A selection: hits, their analogues and other compounds. The true share with any hit is near 2.9%.
DRD3 antagonist: antagonists of human D3 dopamine receptor; P35462; D3R cells, DiscoveRx beta-arrestin luminescence, antagonist mode; hits give low values; max response, negative = inhibition, %; actives 2.5% (n = 360,000); in the data active = max response below about -50%; also: % is scaled to controls: 0 for no effect and ±100 for the full control effect
Target sequence (P35462 whole entry, looked up): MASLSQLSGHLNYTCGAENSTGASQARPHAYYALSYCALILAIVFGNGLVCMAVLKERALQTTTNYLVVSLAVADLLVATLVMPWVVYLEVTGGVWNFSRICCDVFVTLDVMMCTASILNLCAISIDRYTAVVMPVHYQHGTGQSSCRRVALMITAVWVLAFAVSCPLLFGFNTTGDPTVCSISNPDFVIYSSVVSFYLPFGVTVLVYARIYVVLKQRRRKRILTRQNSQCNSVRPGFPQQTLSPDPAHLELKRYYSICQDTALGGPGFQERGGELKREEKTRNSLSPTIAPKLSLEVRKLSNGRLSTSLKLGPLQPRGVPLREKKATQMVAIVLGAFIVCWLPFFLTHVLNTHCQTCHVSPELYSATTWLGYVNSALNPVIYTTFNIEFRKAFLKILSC
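Cells expressing the human receptor were seeded at 1500 cells/well, incubated overnight at 37 degrees C in 5% CO2, then exposed to library compounds with dopamine controls for 90 minutes at 37 degrees C before luminescent detection.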
TRPML1 inh: blocks the human TRPML1 channel; activity change, negative = inhibition, % (no concentration beside the values); TRPML1-inducible cells, Ca2+ dye fluorescence, FDSS; hits give low values; inhibition of EC80 agonist-evoked calcium signal; actives 0.02% (n = 390,000); AID 624415; in the data active = activity change below about -50%;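 also: stimulus is agonist 54-4 at its EC80 concentration; % is scaled to controls: 0 for no effect and ±100 for the full control effect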
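Calcium fluorescence in TRPML1-DL cells induced overnight with Tet: a 110 s read after compound pin addition, then a 110 s antagonist read after challenge with 54-4 at 4 uM final (EC80).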
TRPML1 ag: activates the human TRPML1 channel; Q9GZU1; activation, % (test concentration not listed); TRPML1-expressing cells, Ca2+ dye fluorescence, FDSS; actives 0.12% (n = 410,000); in the data active = activation above about 50%; also: 0% is about no effect
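Kinetic FDSS Ca2+ read in Tet-induced TRPML1-DL cells (ABD Ca8 dye plus quencher, 45-90 min RT loading): baseline, then compound, then 110 s agonist window; EC80 agonist 54-4 at 4uM final added afterwards for a 110 s antagonist window.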
DRD3 agonist: agonists of human D3 dopamine receptor; AID 652048; P35462; D3R DiscoveRx beta-arrestin cells, luminescence, 90 min; actives 0.58% (n = 410,000); max activation, %; in the data active = max activation above about 30%; also: 0% is about no effect
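Agonist-mode cell screen: cells plated at 1500/well and incubated overnight at 37 °C, then exposed to library compounds for 90 min at 37 °C. Detection reagent was added for 30–60 min at room temperature, and luminescence was read.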
Active calls of the source: *; ! = not confirmed by another sample.

How did O=C(Nc1ccc(Cl)cc1)C1CCN(c2nc3ccccc3n3cccc23)CC1 do in these assays?
TRPML1 inh: 0; TRPML1 ag: 3; DRD3 agonist: -8

How did O=[N+]([O-])c1ccccc1S(=O)(=O)NCc1ccccn1 do in these assays?
TRPML1 ag: 0

How did CCCn1c(SCC(=O)c2cc(C)n(-c3cc(C)on3)c2C)n[nH]c1=O do in these assays?
DRD3 antagonist: 11; TRPML1 inh: -12; TRPML1 ag: 1; DRD3 agonist: 31*

What do the screens show for `CC(=O)Nc1ccc(C(=O)NCCCSc2ccccc2)cc1`?
DRD3 antagonist: -7; TRPML1 inh: 20; TRPML1 ag: 0; DRD3 agonist: -1

How did Cc1ccn2c(CNCCn3cccn3)c(C(=O)N3CCCCCC3)nc2c1 do in these assays?
DRD3 antagonist: -17; TRPML1 inh: 9; TRPML1 ag: 0; DRD3 agonist: -8

What do the screens show for `COc1ccc(OC)c(-c2cc(C(=O)Nc3c(C)nn(Cc4ccccc4C)c3C)no2)c1`?
DRD3 antagonist: 21; TRPML1 inh: -6; TRPML1 ag: 1; DRD3 agonist: 33*

What do the screens show for `Cc1ccc(C(=O)CN(CCC(=O)O)C(=O)c2ccncc2)cc1`?
DRD3 antagonist: 28; TRPML1 inh: 11; TRPML1 ag: 0; DRD3 agonist: 31*

What do the screens show for `c1ccc2c(NCCc3c[nH]c4ccccc34)c3ccccc3nc2c1`?
DRD3 antagonist: inconclusive; TRPML1 inh: -4; TRPML1 ag: -1; DRD3 agonist: -2

Results for CC1Cc2ccccc2N1C(=O)Cn1cc(C(F)(F)F)ccc1=O (configuration not stated) ?
DRD3 antagonist: -117*; TRPML1 inh: -1; TRPML1 ag: 0; DRD3 agonist: -14

Results for Cc1ccc(-n2nc3c(c2NC(=O)c2cccs2)CS(=O)(=O)C3)cc1C ?
DRD3 antagonist: -66*; TRPML1 inh: 14; TRPML1 ag: 1; DRD3 agonist: -13

How did Cc1cccc(NC(=O)Oc2ccc(Cl)c3cccnc23)c1 do in these assays?
DRD3 antagonist: -120*; TRPML1 inh: 21; TRPML1 ag: -1; DRD3 agonist: -30

What do the screens show for `c1ccc2cnccc2c1`?
TRPML1 ag: -1

How did CCc1c(C2CC2)ncn1Cc1cccc(-c2ccccc2)c1 do in these assays?
DRD3 antagonist: -95*; DRD3 agonist: -14

How did CCCCNc1c(-c2ccc(SC3CCCCC3)cc2)nc2ccccn12 do in these assays?
DRD3 antagonist: 83; TRPML1 inh: 13; TRPML1 ag: 0; DRD3 agonist: 72*!

What do the screens show for `CCOc1ccccc1CNS(=O)(=O)c1ccc2[nH]c(=O)ccc2c1`?
TRPML1 inh: 3; TRPML1 ag: 1; DRD3 agonist: 6

How did COc1ccc(-c2noc(-c3cccc(OC)c3OC)n2)cc1 do in these assays?
TRPML1 inh: 16; TRPML1 ag: 4; DRD3 agonist: 10

Results for C=N[C@@H](C(=O)N[C@@H]1C(=O)N2[C@@H]1SC(C)(C)[C@@H]2C(=O)O)c1ccccc1 ?
DRD3 agonist: -6

Results for CN(C)c1ccc(/C=C/c2cnnc3ccccc23)cc1 ?
TRPML1 ag: 16

Results for O=C(NCCN1CCN(c2ccccc2)CC1)Nc1ccccc1Br ?
DRD3 antagonist: -79*; TRPML1 inh: 13; TRPML1 ag: 0; DRD3 agonist: 9

Results for Cc1cccc(-n2cc(-c3ccccc3)c3c(NC(C)C)ncnc32)c1 ?
TRPML1 inh: 9; TRPML1 ag: 1; DRD3 agonist: -15

How did Cc1cccn2c(=O)c(C(=O)NCc3cccc(F)c3)cnc12 do in these assays?
TRPML1 inh: 15; TRPML1 ag: 3; DRD3 agonist: -2

How did O=C(CCN1C(=O)c2ccccc2Sc2ncccc21)Nc1ccc(F)cc1 do in these assays?
TRPML1 inh: 1; TRPML1 ag: -1; DRD3 agonist: -19

What do the screens show for `CN(C)CCCNc1nccc(N2CCN(C)CC2)n1`?
TRPML1 ag: 0

Results for Cc1ccc(CC(=O)NO)cc1 ?
TRPML1 ag: 0

What do the screens show for `COc1ccc(C(=O)O)nc1C`?
DRD3 antagonist: 6; TRPML1 inh: -6; TRPML1 ag: 0; DRD3 agonist: 2
